The values below come from PubChem BioAssay.

The structures appear in SMILES notation. Active and inactive are the calls of the source.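 The calls were made as follows: active = inhibition at or above 50% relative to wild type and mutant plate controls; inactive = inhibition below 50%.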

One may read the inhibition as the change of the read-out against control, counted positive when it falls.

This test can be described thus: inhibitors of Chlamydomonas gravitaxis, primary screen, whole organism, Chlamydomonas reinhardtii, WT vs cilia-less mutant, absorbance, 96-well (AID 463189).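 Also: 0% = wild type cc124 cells in DMSO and 100% = ciliumless bld1 mutant cells.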 Conditions: OD600 absorbance, 2 days, at 10 µM, active compounds read high.
For `OCc1ccc(-c2nn(Cc3ccccc3)c3ccccc23)o1`, the inhibition is 3.81% (inactive).
As for `CC(C)C[C@H](N)CSSC[C@@H](N)CC(C)C`, the inhibition is 6.54% (inactive).
With `Cn1c(=O)c2c(nc(/C=C/c3cccc(Cl)c3)n2C)n(C)c1=O` the figure was 18.1% (inactive).
With `CN1CCC2(CCN3CCc4c(oc5ccccc45)C3C2)N(C)C1=O` (configuration not stated), the inhibition is -3.27% (inactive).
Turning to `Cc1nc(N=Nc2ccc(S(=O)(=O)O)cc2S(=O)(=O)O)c(COP(=O)(O)O)c(C=O)c1O`, the inhibition was 2.65% (inactive).
Take `CN=C(N)NCCC[C@H](N)C(=O)O`: the inhibition was 3.39% (inactive).
As to `CCCCCCCCCCCCCCCC(=O)NCC(COP(=O)([O-])OCC[N+](C)(C)C)OCC` (configuration not stated), the inhibition is -1.73% (inactive).
Take `O=S(=O)(c1cccc2c(Cl)cccc12)N1CCCNCC1`: the inhibition was 6.11% (inactive).
For the molecule `O=C(O)CCC(NC(=O)c1ccccc1C(=O)O)C(=O)O` (configuration not stated), the inhibition is 1.62% (inactive).
Turning to `NC(=O)C1=CN(C2OC(COP(=O)(O)OP(=O)(O)OC[C@H]3O[C@@H](n4cnc5c(N)ncnc54)C(OP(=O)(O)O)[C@H]3O)C(O)C2O)C=CC1` (some centres not stated), the inhibition was -0.493% (inactive).
As to `O=C(O)C1CCCN(CCC=C(c2ccccc2)c2ccccc2)C1` (configuration not stated), the inhibition is 11.4% (inactive).
Turning to `CCCCCCCCCC(=O)NC(CN1CCOCC1)[C@H](O)c1ccccc1` (some centres not stated), the inhibition is -8.57% (inactive).
For the molecule `NC(N)=NCc1cccc(I)c1`, the inhibition was 4.17% (inactive).
With `N[C@@H](Cc1ccc(O)c(O)c1)C(=O)O`, the inhibition was 2.49% (inactive).
For the molecule `CNCCNS(=O)(=O)c1cccc2cnccc12`, the inhibition is 5.09% (inactive).
As for `CC(=O)N[C@H](C(=O)O)C(C)(C)SN=O`, the figure is 3.53% (inactive); as for `O=C(O)CCCCCCCC(=O)O`, 5.5% (inactive); as for `O=C(O)CCC/C=C\C[C@@H]1[C@@H](/C=C/[C@H](O)C2Cc3ccccc3C2)[C@@H](F)C[C@@H]1O`, -14% (inactive).
For the molecule `N#CC(=C(\N)Sc1ccccc1N)/C(C#N)=C(/N)Sc1ccccc1N`, the inhibition is 13.7% (inactive).
Take `NC(N)=NC(N)=Nc1ccccc1`: the inhibition was 4.74% (inactive).
On to `Cc1nc(N=Nc2ccc(C(=O)O)cc2)c(COP(=O)(O)O)c(C=O)c1O`, for which the inhibition was 8.14% (inactive).
As for `Cc1cccc(C)c1NC(=O)C[N+](C)(C)C`, the figure is 7.92% (inactive).
